Measured values from PubChem BioAssay (NCATS).
Several values for one entry are separate records, joined by “and”; a condition that tells them apart may be missing. Equal entries are not always repeated. Records with an inconclusive call do not appear. Entries that show only a call come without a potency. Where a structure was tested more than once in an assay, its records may differ in their call. Activity calls are given as the source filed them. Calls come from the whole dose curve; as a rule, active = well fitted curve in the direction sought with a large enough effect; inconclusive = small, poorly fitted or top-dose-only effect, or another doubt; inactive = no such curve, though single readings can be large; an effect the other way counts as inactive or inconclusive.

Assays:
[1] = Viability qHTS for spleen associated tyrosine kinase inhibitor (SYKi) naive MV4-11 cells (AID 1963823); note: nearly all actives have a fitted effect of over 40% in size
Procedure, shortened: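 Compounds were dispensed acoustically onto plates, MV4-11 cells (SYKi-naive) added at 500 per well, and plates incubated 72 hr at 37 C. CellTiter-Glo was added and luminescence measured after 10 min.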

[2] = Viability qHTS for spleen associated tyrosine kinase inhibitor (SYKi) drug resistant MV4-11 cells (AID 1963824); note: nearly all actives have a fitted effect of over 35% in size
Procedure, shortened: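 SYK-inhibitor-resistant MV4-11 AML cells were seeded at 500 per well onto compound and cultured 72 hours (37 °C, 5% CO2). CellTiter-Glo was then added, and after 10 min at room temperature, luminescence gave viability.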

[3] = Quantitative highthroughput screen to assess conditional lethalithy of NOMO1 cells grown in RPMI1640 with untreated serum (RPMI+s) (AID 1963876); note: nearly all actives have a fitted effect of over 35% in size
Procedure, shortened: (§1)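 Each medium arm—HPLM with 10% dialyzed FBS, or RPMI1640 with 5 mM glucose and 10% untreated or dialyzed FBS—was screened against an 11-point, 3-fold compound titration for 48 h at 37 °C, with CellTiter-Glo luminescence as endpoint.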

[4] = Quantitative highthroughput screen to assess conditional lethalithy of NOMO1 cells grown in RPMI1640 with dialyzed fetal bovine serum (RPMI+ds) (AID 1963877); note: nearly all actives have a fitted effect of over 30% in size; for Viability: series mostly up to about 46 µM
Procedure, shortened: as §1

[5] = Quantitative highthroughput screen to assess conditional lethalithy of NOMO1 cells grown in Human Plasma-Like Medium with dialyzed fetal bovine serum (HPLM+ds) (AID 1963878); note: nearly all actives have a fitted effect of over 35% in size
Procedure, shortened: as §1

[6] = Cellular viability qHTS for adrenocortical cancer (ACC) cell line SW-13 (AID 1963989); conditions: SW-13 ACC cells viability, CellTiter-Glo, 48 h; activity (max response): stronger effect = lower value; note: nearly all actives have a fitted effect of over 65% in size;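 for activity (max response): cells grown in serum-free medium with ITS supplement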
Procedure, shortened: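 Here, serum-free SW-13 cultures were dosed up to 46 uM. Following 48 h, ATP-dependent luminescence (CellTiter-Glo) reported viable cells, and logistic modeling produced IC50 values.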

[7] = Cellular viability qHTS for adrenocortical cancer (ACC) cell line NCI-H295R (AID 1963990); note: nearly all actives have a fitted effect of over 60% in size
Procedure, shortened: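 Viability of NCI-H295R after 48 h of treatment (final up to 46 uM) measured through cellular ATP luminescence.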

[8] = Quantitative highthroughput screen to assess conditional lethalithy of P12 Ichikawa cells grown in RPMI1640 with dialyzed fetal bovine serum (RPMI+ds) (AID 1963880); conditions: Potency: P12-Ichikawa viability; note: nearly all actives have a fitted effect of over 35% in size
Procedure, shortened: as §1

[9] = Quantitative highthroughput screen to assess conditional lethalithy of P12 Ichikawa cells grown in RPMI1640 with untreated serum (RPMI+s) (AID 1963881); conditions: Potency: viability; note: nearly all actives have a fitted effect of over 35% in size; for Viability: series mostly up to about 46 µM
Procedure, shortened: as §1

[10] = Quantitative highthroughput screen to assess conditional lethalithy of SEM cells grown in Human Plasma-Like Medium with dialyzed fetal bovine serum (HPLM+ds) (AID 1963882); note: nearly all actives have a fitted effect of over 35% in size; for Viability: series mostly up to about 46 µM
Procedure, shortened: as §1

[11] = Quantitative highthroughput screen to assess conditional lethalithy of SEM cells grown in RPMI1640 with dialyzed fetal bovine serum (RPMI+ds) (AID 1963884); note: nearly all actives have a fitted effect of over 35% in size; for Viability: series mostly up to about 46 µM
Procedure, shortened: as §1

[12] = Quantitative highthroughput screen to assess conditional lethalithy of SEM cells grown in RPMI1640 with unreated serum (RPMI+s) (AID 1963883); note: nearly all actives have a fitted effect of over 35% in size
Procedure, shortened: as §1

[13] = Quantitative highthroughput screen to assess conditional lethalithy of P12 Ichikawa cells grown in Human Plasma-Like Medium with dialyzed fetal bovine serum (HPLM+ds) (AID 1963879); conditions: Potency: viability; note: nearly all actives have a fitted effect of over 35% in size; for Viability: series mostly up to about 46 µM
Procedure, shortened: as §1
Potency is the fitted concentration of half-maximal effect.

Compound | Potency [1] | Potency [2] | Potency [3] | Potency [4] | Potency [5] | activity (max response) [6] | Potency [7] | Potency [8] | Potency [9] | Potency [10] | Potency [11] | Potency [6] | Potency [12] | Potency [13]
CCCc1nn(C)c2c(=O)[nH]c(-c3cc(S(=O)(=O)N4CCN(C)CC4)ccc3OCC)nc12 | inactive | 18.6 µM (active) | inactive | inactive | inactive | 1.97% (inactive) and 1.26% (inactive) | inactive | – | – | – | – | – | – | –
O=C(CCN1CCN(C(=O)OCc2cc(Cl)cc(Cl)c2)CC1)c1ccc2[nH]c(=O)oc2c1 | 20.6 µM (active) and 8.33 µM (active) | 16.6 µM (active) | inactive | inactive | inactive | -15.7% (inactive) | – | – | – | – | – | – | – | –
O=c1cc(-c2cccc3c2Sc2ccccc2S3)oc(N2CCOCC2)c1 | 6.51 µM (active) and 16.6 µM (active) | 5.8 µM (active) and 9.34 µM (active) | inactive | inactive | inactive | – | 25100 nM (active) | inactive | inactive | inactive | inactive | 28200 nM (active) | – | –
CCCCOc1ccc(CC(=O)NO)cc1 | inactive and 14.8 µM (active) | inactive and 18.6 µM (active) | inactive | inactive | inactive | -10.9% (inactive) | inactive | – | – | – | – | – | – | –
CNC(=O)c1ccc2c(C(=Nc3cccc(CN(C)C)c3)c3ccccc3)c(O)[nH]c2c1 | 2.95 µM (active) | 5.8 µM (active) and 3.72 µM (active) | 20900 nM (active) | 18700 nM (active) | 16600 nM (active) | – | 22400 nM (active) | – | – | 1870 nM (active) | 1320 nM (active) | – | 935 nM (active) | –
COc1ccc2c(Oc3ccc(NC(=O)c4c(C)n(CC(C)(C)O)n(-c5ccccc5)c4=O)cc3F)ccnc2c1 | 0.0934 µM (active) | 0.148 µM (active) | inactive | 18700 nM (active) | inactive | – | – | inactive | inactive | – | – | – | 3320 nM (active) | –
CC[C@H](C=C[C@@H](C)[C@H]1CC[C@H]2[C@@H]3CC=C4C[C@@H](O)CC[C@]4(C)[C@@H]3CC[C@]12C)C(C)C | inactive | inactive | inactive | inactive | – | 10.2% (inactive) | inactive | inactive | – | inactive | inactive | – | inactive | inactive
C[Se]CCC(N)C(=O)O (stereo unspecified) | inactive | inactive | inactive | inactive | – | – | inactive | inactive | inactive | – | – | – | – | inactive
CC(C)(C)Cn1c(N)nc2ccc(-c3[nH]c(C(C)(C)C)nc3-c3ccc(F)cc3)nc21 | 16.6 µM (active) | 461 nM (active) and 14.8 µM (active) | inactive | inactive | – | – | – | inactive | inactive | inactive | – | 25100 nM (active) | – | inactive
CCC(c1ccc(O)cc1)C(CC)c1ccc(O)cc1 (stereo unspecified) | 20.9 µM (active) | 26.3 µM (active) | inactive | inactive | – | – | 15800 nM (active) | inactive | inactive | – | – | 17800 nM (active) | – | inactive
CON(C)C(=O)N1N=C(c2cc(F)ccc2F)S[C@@]1(CCCN)c1ccccc1 | 0.0092 µM (active) | 10.3 nM (active) and 3.3 nM (active) | 20.9 nM (active) | 23.4 nM (active) | – | – | 56.2 nM (active) | 33.1 nM (active) | 20.9 nM (active) | 5.2 nM (active) | – | 14.1 nM (active) | 11.7 nM (active) | 26.3 nM (active)
OCc1ccc(-c2ccc(-c3ccc(CO)s3)o2)s1 | 1.18 µM (active) | 0.833 µM (active) | inactive | inactive | – | -9.77% (inactive) | 28200 nM (active) | – | inactive | inactive | inactive | – | inactive | inactive
NC(=O)c1ccc2nc(-c3ccc(Oc4ccc(Cl)cc4)cc3)[nH]c2c1 | 5.17 µM (active) | 2.95 µM (active) and 8.2 µM (active) | inactive | inactive | – | – | 25100 nM (active) | inactive | – | – | – | 28200 nM (active) | – | inactive
Cn1cc(CNCC2CCN(c3ncc(C(=O)NO)cn3)CC2)c2ccccc21 | 0.0661 µM (active) | 0.0166 µM (active) | 372 nM (active) | 332 nM (active) | – | – | 794 nM (active) | 372 nM (active) | 235 nM (active) | 132 nM (active) | 132 nM (active) | 1260 nM (active) | – | 264 nM (active)
